# Experimental data as given in PubChem BioAssay (Tox21).
# Values without a mark were called inactive. Inconclusive results are not listed. A call without a number means that no potency is given here. Calls of active or inactive are those of the source. Unless noted, the call rests on the fitted dose curve; in most records, active means well fitted curve in the direction sought with a large enough effect in the repeat runs; inconclusive means weak or mixed curves; inactive means no such curve, though single readings can be large; an effect the other way counts as inactive or inconclusive.
# Columns and labels:
# [1] = qHTS assay for small molecule agonists of the p53 signaling pathway (AID 651631; calls by dose curve; further: nearly all actives have a fitted effect of over 15% in size)
# Summary of the method: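 Readout was fluorescence from the LiveBLAzer FRET substrate, applied for 2 h at room temperature after 16 h compound exposure at 37 °C. Cells were the p53RE-bla HCT-116 line, with beta-lactamase driven by p53 response elements.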
# [2] = qHTS assay for small molecules that induce genotoxicity in human embryonic kidney cells expressing luciferase-tagged ATAD5 (AID 651632); further: nearly all actives have a fitted effect of over 15% in size
# Summary of the method: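 Luminescence read-out: after 16 hr compound exposure at 37C, ATAD5-luciferase HEK293T cells received Amplite, 30 min RT, then CCD imaging. A rise in signal marks genotoxic stress.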
# [3] = qHTS assay for small molecule agonists of the p53 signaling pathway - cell viability (AID 651633; calls by dose curve; further: series mostly up to about 83 µM; nearly all actives have a fitted effect of over 30% in size)
# Summary of the method: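 p53RE-bla cells, seeded at 4,000 per well and rested 5 h at 37 C/5% CO2, received compounds in DMSO for 16 h at 37 C. CellTiter-Glo was then added, and luminescence was read after 30 min at room temperature to gauge cytotoxicity.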
# [4] = qHTS assay for small molecules that induce genotoxicity in human embryonic kidney cells expressing luciferase-tagged ATAD5 - cell viability (AID 651634; calls by dose curve; further: nearly all actives have a fitted effect of over 25% in size)
# Summary of the method: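 HEK293T ATAD5-luc cells, 2,000/well; compound 15.5 hr, 37C/5% CO2; CellTiter-Fluor 30 min, 37C; fluorescence read.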
# [5] = qHTS assay for small molecule disruptors of the mitochondrial membrane potential - cell viability (AID 720634; calls by dose curve;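 further: human HepG2 liver cancer cells; series mostly up to about 83 µM; nearly all actives have a fitted effect of over 20% in size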)
# Summary of the method: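 Luminescence from CellTiter-Glo (ATP content) gave viability in HepG2 cells, read in the same wells as the MMP dye assay after 1 hr compound exposure at 37 C.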
# [6] = qHTS assay for small molecule disruptors of the mitochondrial membrane potential (AID 720635); further: potency means the concentration at half of the fitted maximal effect
# Summary of the method: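 HepG2 cells (2,000/well) attached overnight at 37C, then took compound for 1 hr at 37C, 5% CO2. Mito-MPS dye was added for 30 min; fluorescence was read at 490/535 nm (monomers) and 540/590 nm (aggregates).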
# [7] = qHTS assay to test for compound auto fluorescence at 535 nm (green) in HepG2 cells (AID 720675)
# [8] = qHTS assay to test for compound auto fluorescence at 460 nm (blue) in HEK293 cells (AID 720678)
# Summary of the method: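 Measured: blue fluorescence (Ex 405/Em 460 nm) of compound-treated HEK293 cells, incubated overnight at 37C with 5% CO2 and scaled to triamterene equivalents.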
# [9] = qHTS assay to test for compound auto fluorescence at 590 nm (red) in HEK293 cells (AID 720679)
# Summary of the method: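 Using HEK293 cells at 2,000 per well, the screen added 23 nL of each compound after cell attachment and incubated overnight (37C, 5% CO2). The plate reader then captured red-label fluorescence, Ex/Em 540/590nm.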
# [10] = qHTS assay to test for compound auto fluorescence at 535 nm (green) in HEK293 cells (AID 720680)
# [11] = qHTS assay to test for compound auto fluorescence at 460 nm (blue) in HEK293 cell free culture (AID 720681)
# Summary of the method: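 Test compounds were pinned into cell-free culture medium (DMEM with 10% FBS) and fluorescence was read directly at Ex/Em 405/460 nm. Signals were expressed as fluorescence equivalents of triamterene, with DMSO vehicle as control.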
# [12] = qHTS assay to test for compound auto fluorescence at 535 nm (green) in HEK293 cell free culture (AID 720682)
# Summary of the method: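 Compounds were pin-transferred into cell-free DMEM with 10% FBS, and green fluorescence was read at excitation 485 nm and emission 535 nm. Intensities were expressed as fluorescein-equivalent values.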
# [13] = qHTS assay to test for compound auto fluorescence at 590 nm (red) in HEK293 cell free culture (AID 720683)
# Summary of the method: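 Tox21 10K library compounds were pinned into cell-free DMEM with 10% FBS and fluorescence was read at excitation 540 nm. Activity is expressed as Rose Bengal sodium equivalency.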
# [14] = qHTS assay to test for compound auto fluorescence at 590 nm (red) in HepG2 cell free culture (AID 720684)
# Summary of the method: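 Ex 540 / Em 590 nm read of compound in cell-free MEM (10% FBS). Rose Bengal sodium reference.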
# [15] = qHTS assay to test for compound auto fluorescence at 460 nm (blue) in HepG2 cell free culture (AID 720685)
# Summary of the method: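 Cell-free plates of MEM plus 10% FBS received 23 nL compound or DMSO vehicle; blue-channel (405/460 nm) intensity scored against triamterene as reference fluorophore.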
# [16] = qHTS assay to test for compound auto fluorescence at 535 nm (green) in HepG2 cell free culture (AID 720686)
# [17] = qHTS assay to test for compound auto fluorescence at 460 nm (blue) in HepG2 cells (AID 720687)
# Summary of the method: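 Cells (2,000/well in MEM with 10% FBS) attached overnight at 37 C, then were exposed to compound or DMSO for 1 hr at 37 C, 5% CO2. Fluorescence read at Ex/Em 405/460 nm, expressed as triamterene-equivalent signal.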
# [18] = biological target: Glucocorticoid receptor (Homo sapiens) (UniProt P04150); assay: qHTS assay to identify small molecule agonists of the glucocorticoid receptor (GR) signaling pathway (AID 720691; active means well fitted activation curve with a large enough effect in the signal ratio in the repeat runs, not every such curve was filed as active; the % refers to the signal ratio)
# Summary of the method: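 HeLa GR-bla reporter line; cells pre-incubated 4 h, compound in DMSO 18 h at 37 C; LiveBLAzer B/G FRET substrate 2 h RT; fluorescence intensity read-out.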
# [19] = qHTS assay to test for compound auto fluorescence at 590 nm (red) in HepG2 cells (AID 720674)
# Summary of the method: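 Compound auto-fluorescence is scored relative to Rose Bengal sodium, measured at 540/590 nm in live HepG2 cultures after 1 hr compound contact (37 C, 5% CO2).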
# [20] = biological target: Glucocorticoid receptor (Homo sapiens) (UniProt P04150); assay: qHTS assay to identify small molecule antagonists of the glucocorticoid receptor (GR) signaling pathway (AID 720692; active means well fitted inhibition curve with a large enough effect in the signal ratio in the repeat runs, not every such curve was filed as active; the % refers to the signal ratio)
# Summary of the method: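 Read-out: beta-lactamase FRET substrate fluorescence, 2 h at room temperature, in HeLa cells stably carrying a GRE-driven bla reporter. Compounds were co-incubated with 5 nM dexamethasone agonist (final) for 18 h at 37 C.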
# Chain of Glucocorticoid receptor (Homo sapiens) (P04150 whole entry, looked up): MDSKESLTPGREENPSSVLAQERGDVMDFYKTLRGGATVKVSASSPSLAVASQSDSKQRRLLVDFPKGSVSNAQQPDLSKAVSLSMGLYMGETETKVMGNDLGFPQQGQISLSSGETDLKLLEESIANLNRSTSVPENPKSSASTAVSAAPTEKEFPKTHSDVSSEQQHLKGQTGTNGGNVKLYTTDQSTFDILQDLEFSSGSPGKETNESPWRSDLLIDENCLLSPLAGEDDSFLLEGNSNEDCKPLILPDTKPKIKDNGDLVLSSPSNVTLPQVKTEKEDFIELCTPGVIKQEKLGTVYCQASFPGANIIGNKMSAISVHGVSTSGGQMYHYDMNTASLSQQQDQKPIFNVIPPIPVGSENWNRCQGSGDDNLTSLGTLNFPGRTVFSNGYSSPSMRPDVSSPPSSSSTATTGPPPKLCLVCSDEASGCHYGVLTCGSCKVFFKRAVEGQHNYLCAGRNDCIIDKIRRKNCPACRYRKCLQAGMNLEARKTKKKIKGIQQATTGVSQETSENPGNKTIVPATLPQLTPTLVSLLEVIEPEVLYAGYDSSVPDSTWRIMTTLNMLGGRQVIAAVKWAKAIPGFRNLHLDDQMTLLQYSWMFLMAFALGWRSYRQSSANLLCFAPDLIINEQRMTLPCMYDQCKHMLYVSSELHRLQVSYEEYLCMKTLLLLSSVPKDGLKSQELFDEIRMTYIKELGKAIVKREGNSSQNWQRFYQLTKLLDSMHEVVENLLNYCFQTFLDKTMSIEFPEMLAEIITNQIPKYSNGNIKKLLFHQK
structure (smiles),measurement,setting,value
CCCCCCCCCCCC[N+](C)(C)CC(=O)[O-],Potency,[1],inactive
same,Potency,[2],inactive
same,Potency,[3],inactive
same,Potency,[4],inactive
same,Potency,[5],inactive
same,Potency,[6],inactive
same,outcome,[7],inactive
same,Potency,[8],inactive
same,outcome,[9],inactive
same,outcome,[10],inactive
same,Potency,[11],inactive
same,outcome,[12],inactive
same,outcome,[13],inactive
same,outcome,[14],inactive
same,Potency,[15],inactive
same,outcome,[16],inactive
same,Potency,[17],inactive
same,Potency,[18],inactive
CCn1nc(C)c2c1C(=O)NCC(c1ccc(O)cc1)=N2,Potency,[1],inactive
same,Potency,[2],inactive
same,Potency,[3],inactive
same,Potency,[4],inactive
same,Potency,[5],inactive
same,outcome,[19],inactive
same,outcome,[7],inactive
same,Potency,[8],inactive
same,outcome,[9],inactive
same,outcome,[10],inactive
same,Potency,[11],inactive
same,outcome,[12],inactive
same,outcome,[13],inactive
same,outcome,[14],inactive
same,Potency,[15],inactive
same,outcome,[16],inactive
same,Potency,[17],inactive
same,Potency,[18],inactive
CCCCN(CCCC)CCCOC(=O)c1ccc(N)cc1,Potency,[1],inactive
same,Potency,[2],inactive
same,Potency,[3],inactive
same,Potency,[4],inactive
same,Potency,[5],inactive
same,"fluorescence, relative to Rose Bengal",[19],-0.556% [at 18.6 µM]
same,"fluorescence, % of fluorescein control",[7],0.038% [at 18.6 µM]
same,"fluorescence, % of triamterene",[8],-0.0222% [at 18.6 µM]
same,"fluorescence, % of fluorescent control",[9],0.141% [at 18.6 µM]
same,"fluorescence, % of fluorescein",[10],0.0466% [at 18.6 µM]
same,"fluorescence, % of fluorescent control",[11],-0.0006% [at 18.6 µM]
same,activity change,[12],-0.0464% [at 18.6 µM]
same,"fluorescence, % of fluorescent control",[13],0.0804% [at 18.6 µM]
same,"fluorescence, % of Rose Bengal",[14],0.0643% [at 18.6 µM]
same,"fluorescence, % of fluorescent control",[15],0.138% [at 18.6 µM]
same,"fluorescence, % of fluorescein control",[16],-0.0572% [at 18.6 µM]
same,Potency,[18],inactive
same,Potency,[20],inactive
Cc1ccnc2ccccc12,Potency,[1],inactive
same,Potency,[2],inactive
same,Potency,[3],inactive
same,Potency,[4],inactive
same,Potency,[5],inactive
same,Potency,[6],19.3 µM (active)
same,outcome,[19],inactive
same,outcome,[9],inactive
same,outcome,[10],inactive
same,Potency,[11],inactive
same,outcome,[12],inactive
same,outcome,[13],inactive
same,outcome,[14],inactive
same,Potency,[15],inactive
same,outcome,[16],inactive
same,Potency,[17],inactive
same,Potency,[18],inactive
same,Potency,[20],inactive
CC(C)OCC1CO1 (configuration not stated),Potency,[1],inactive
same,Potency,[2],inactive
same,Potency,[3],inactive
same,Potency,[4],inactive
same,Potency,[5],inactive
same,outcome,[19],inactive
same,outcome,[7],inactive
same,Potency,[8],inactive
same,outcome,[9],inactive
same,outcome,[10],inactive
same,Potency,[11],inactive
same,outcome,[12],inactive
same,outcome,[13],inactive
same,outcome,[14],inactive
same,Potency,[15],inactive
same,outcome,[16],inactive
same,Potency,[17],inactive
same,Potency,[18],inactive
same,Potency,[20],inactive
Cc1ccccc1N1C(=O)c2cc(S(N)(=O)=O)c(Cl)cc2NC1C (configuration not stated),Potency,[1],inactive
same,Potency,[2],inactive
same,Potency,[3],inactive
same,Potency,[4],inactive
same,Potency,[5],inactive
same,Potency,[6],inactive
same,outcome,[7],inactive
same,Potency,[8],inactive
same,outcome,[9],inactive
same,Potency,[11],inactive
same,outcome,[12],inactive
same,outcome,[13],inactive
same,outcome,[14],inactive
same,Potency,[15],inactive
same,outcome,[16],inactive
same,Potency,[17],inactive
same,Potency,[18],inactive
same,Potency,[20],inactive
COc1ccc(CCC(=O)c2c(O)cc(O[C@@H]3O[C@H](CO)[C@@H](O)[C@H](O)[C@H]3O[C@@H]3O[C@@H](C)[C@H](O)[C@@H](O)[C@H]3O)cc2O)cc1O,Potency,[1],inactive
same,Potency,[2],inactive
same,Potency,[3],inactive
same,Potency,[4],inactive
same,Potency,[5],inactive
same,Potency,[6],inactive
same,outcome,[19],inactive
same,Potency,[8],inactive
same,outcome,[9],inactive
same,outcome,[10],inactive
same,Potency,[11],inactive
same,outcome,[12],inactive
same,outcome,[13],inactive
same,outcome,[14],inactive
same,Potency,[15],inactive
same,outcome,[16],inactive
same,Potency,[17],inactive
same,Potency,[18],inactive
CC1CC(=O)NN=C1c1ccc(NCC(C)(C)NCC(O)COc2cc(Cl)ccc2C#N)cc1 (configuration not stated),Potency,[1],inactive
same,Potency,[2],inactive
same,Potency,[3],inactive
same,Potency,[4],inactive
same,outcome,[7],inactive
same,Potency,[8],inactive
same,outcome,[9],inactive
same,outcome,[10],inactive
same,Potency,[11],inactive
same,outcome,[12],inactive
same,outcome,[13],inactive
same,outcome,[14],inactive
same,Potency,[15],inactive
same,outcome,[16],inactive
same,Potency,[18],inactive
same,Potency,[20],inactive
O=[N+]([O-])c1cccc(S(=O)(=O)NCCNS(=O)(=O)c2cccc([N+](=O)[O-])c2)c1,Potency,[1],inactive
same,Potency,[2],inactive
same,Potency,[3],inactive
same,Potency,[4],inactive
same,Potency,[6],11.9 µM (active)
same,outcome,[19],inactive
same,outcome,[7],inactive
same,Potency,[8],inactive
same,outcome,[9],inactive
same,outcome,[10],inactive
same,Potency,[11],inactive
same,outcome,[12],inactive
same,outcome,[13],inactive
same,outcome,[14],inactive
same,Potency,[15],inactive
same,outcome,[16],inactive
same,Potency,[17],inactive
same,Potency,[18],inactive
same,Potency,[20],inactive
CC(C)(C)C(=O)O,Potency,[1],inactive
same,Potency,[2],inactive
same,Potency,[3],inactive
same,Potency,[4],inactive
same,outcome,[19],inactive
same,outcome,[7],inactive
same,Potency,[8],inactive
same,outcome,[9],inactive
same,Potency,[11],inactive
same,outcome,[12],inactive
same,outcome,[13],inactive
same,outcome,[14],inactive
same,Potency,[15],inactive
same,outcome,[16],inactive
same,Potency,[17],inactive
same,Potency,[18],inactive
CCCCCC=CCC=CCCCCCCCC(=O)OCC,Potency,[1],inactive
same,Potency,[2],inactive
same,Potency,[3],inactive
same,Potency,[5],inactive
same,Potency,[6],inactive
same,outcome,[19],inactive
same,outcome,[7],inactive
same,Potency,[8],inactive
same,outcome,[9],inactive
same,outcome,[10],inactive
same,Potency,[11],inactive
same,outcome,[12],inactive
same,outcome,[13],inactive
same,outcome,[14],inactive
same,outcome,[16],inactive
same,Potency,[17],inactive
same,Potency,[18],inactive
same,Potency,[20],inactive
O=C(/C=C/c1ccccc1)OCCCc1ccccc1,Potency,[1],inactive
same,Potency,[2],inactive
same,Potency,[3],inactive
same,Potency,[5],inactive
same,Potency,[6],inactive
same,outcome,[19],inactive
same,outcome,[7],inactive
same,outcome,[10],inactive
same,Potency,[11],inactive
same,outcome,[12],inactive
same,outcome,[13],inactive
same,outcome,[14],inactive
same,Potency,[15],inactive
same,outcome,[16],inactive
same,Potency,[18],inactive
O=S(=O)(c1ccccc1)c1ccc(Cl)cc1,Potency,[1],inactive
same,Potency,[2],inactive
same,Potency,[3],inactive
same,Potency,[4],inactive
same,outcome,[19],inactive
same,outcome,[7],inactive
same,Potency,[8],inactive
same,outcome,[10],inactive
same,Potency,[11],inactive
same,outcome,[12],inactive
same,outcome,[13],inactive
same,outcome,[14],inactive
same,Potency,[15],inactive
same,outcome,[16],inactive
same,Potency,[18],inactive
same,Potency,[20],inactive
CC(C)(C)C(=O)C(Oc1ccc(Cl)cc1)n1ccnc1 (configuration not stated),Potency,[1],inactive
same,Potency,[2],inactive
same,Potency,[3],inactive
same,Potency,[4],inactive
same,outcome,[19],inactive
same,outcome,[7],inactive
same,Potency,[8],inactive
same,outcome,[9],inactive
same,outcome,[10],inactive
same,Potency,[11],inactive
same,outcome,[12],inactive
same,outcome,[13],inactive
same,outcome,[14],inactive
same,Potency,[15],inactive
same,outcome,[16],inactive
